Reference: PubChem BioAssay (NCI)
About 83,000 compounds went through this panel and 20% of them were active in at least one assay; those are over-represented in the sample as a whole.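 Step 1: grow cells in 96-well plates. Step 2: add test compound at a single concentration. Step 3: incubate 48 h. Step 4: record percent growth.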 The source made the active and inactive calls. The calls were made as follows: active = growth percent below 10; inactive = the rest.

Columns and labels:
Test in all cases: NCI-60 one-dose screen, 48 h (100 = growth as untreated, 0 = no growth, -100 = all killed)
Settings in all cases: 10 µM unless noted
DU-145 prostate = test system: DU-145 prostate
K-562 leukemia = test system: K-562 leukemia
MALME-3M melanoma = test system: MALME-3M melanoma
MDA-MB-231 breast = test system: MDA-MB-231 breast
RXF 393 renal = test system: RXF 393 renal
SF-268 CNS = test system: SF-268 CNS
SF-295 CNS = test system: SF-295 CNS
SF-539 CNS = test system: SF-539 CNS
UACC-257 melanoma = test system: UACC-257 melanoma
M14 melanoma = test system: M14 melanoma
HCT-15 colon = test system: HCT-15 colon
HT29 colon = test system: HT29 colon
SNB-75 CNS = test system: SNB-75 CNS
SNB-19 CNS = test system: SNB-19 CNS
U251 CNS = test system: U251 CNS
PC-3 prostate = test system: PC-3 prostate
SK-MEL-5 melanoma = test system: SK-MEL-5 melanoma
UACC-62 melanoma = test system: UACC-62 melanoma
LOX IMVI melanoma = test system: LOX IMVI melanoma

Measured: growth

COc1cc(/C=C/C(=O)/C=C/c2cc3ccc(Cl)cc3n(Cc3ccccc3)c2=O)ccc1O
inactive: SF-268 CNS 13.7% | SNB-75 CNS 63.3% | SNB-19 CNS 13.3%
active: DU-145 prostate -35.1% | K-562 leukemia 3.2% | MALME-3M melanoma 4.83% | MDA-MB-231 breast -16.7% | RXF 393 renal -79.9% | SF-295 CNS 5.91% | SF-539 CNS 9.94% | UACC-257 melanoma -13.9% | M14 melanoma -11.3% | HCT-15 colon -46.1% | HT29 colon -46.5% | U251 CNS -64.7% | PC-3 prostate -2.36% | SK-MEL-5 melanoma -80.5% | UACC-62 melanoma -56% | LOX IMVI melanoma -90%

COc1ccc(-c2cc(-c3nnc(SCC(=O)Nc4ccc(/C(C)=N\O)cc4)o3)c3ccccc3n2)cc1
inactive: DU-145 prostate 109% | K-562 leukemia 96.5% | MALME-3M melanoma 97.8% | MDA-MB-231 breast 114% | RXF 393 renal 106% | SF-268 CNS 101% | SF-295 CNS 105% | SF-539 CNS 111% | UACC-257 melanoma 101% | M14 melanoma 115% | HCT-15 colon 100% | HT29 colon 101% | SNB-75 CNS 98.3% | SNB-19 CNS 90.8% | U251 CNS 101% | PC-3 prostate 100% | SK-MEL-5 melanoma 99.2% | UACC-62 melanoma 106% | LOX IMVI melanoma 97.7%

CCOC(=O)C(=Cc1c(-c2ccccc2)[nH]c2ccccc12)C(=O)OCC
inactive: DU-145 prostate 58.7% | MALME-3M melanoma 95.5% | MDA-MB-231 breast 63.3% | RXF 393 renal 51.9% | SF-268 CNS 60.7% | SF-539 CNS 88.1% | UACC-257 melanoma 44.3% | M14 melanoma 47.8% | HCT-15 colon 36.5% | HT29 colon 31% | SNB-75 CNS 48.4% | SNB-19 CNS 106% | U251 CNS 52.9% | SK-MEL-5 melanoma 41.6% | UACC-62 melanoma 43.5% | LOX IMVI melanoma 57.3%
active: K-562 leukemia -6.49% | SF-295 CNS -10.2% | PC-3 prostate -16%

COc1ccc(Nc2cc(NC(=O)CNc3cc(OC)c(Cl)c(OC)c3Cl)ncn2)cc1
inactive: DU-145 prostate 98.8% | K-562 leukemia 74.1% | MALME-3M melanoma 106% | MDA-MB-231 breast 69.4% | RXF 393 renal 86.7% | SF-268 CNS 78.3% | SF-295 CNS 76.4% | SF-539 CNS 82% | UACC-257 melanoma 88% | M14 melanoma 75.2% | HCT-15 colon 73.5% | HT29 colon 80.9% | SNB-75 CNS 81.3% | SNB-19 CNS 96.8% | U251 CNS 88.5% | PC-3 prostate 57.9% | SK-MEL-5 melanoma 85.1% | UACC-62 melanoma 62.8% | LOX IMVI melanoma 57.2%

c1ccc2nc(N3CCOCC3)c(N3CCCCC3)nc2c1
inactive: DU-145 prostate 111% | K-562 leukemia 90.5% | MALME-3M melanoma 92.1% | MDA-MB-231 breast 97% | RXF 393 renal 98% | SF-268 CNS 95.2% | SF-295 CNS 97.2% | SF-539 CNS 99% | UACC-257 melanoma 103% | M14 melanoma 105% | HCT-15 colon 100% | HT29 colon 96.1% | SNB-75 CNS 76.7% | SNB-19 CNS 93.9% | U251 CNS 96.9% | PC-3 prostate 90.8% | SK-MEL-5 melanoma 96.8% | UACC-62 melanoma 83.1% | LOX IMVI melanoma 99.1%

CC(C)Cc1cc(CNC(=O)C2[C@H]3CN(C(=O)c4ccccc4)C[C@@H]23)nn1-c1ccccc1 (stereo partly drawn)
inactive: DU-145 prostate 100% | K-562 leukemia 80.9% | MALME-3M melanoma 86.6% | MDA-MB-231 breast 103% | RXF 393 renal 99.8% | SF-268 CNS 94.4% | SF-295 CNS 101% | SF-539 CNS 96.8% | UACC-257 melanoma 73.4% | M14 melanoma 95.5% | HCT-15 colon 99.3% | HT29 colon 66.5% | SNB-75 CNS 105% | SNB-19 CNS 107% | U251 CNS 90.1% | PC-3 prostate 90.8% | SK-MEL-5 melanoma 99% | UACC-62 melanoma 88.2% | LOX IMVI melanoma 91.9%

OCCNc1nc(NCCO)nc(Nc2ccc(C3=NN(c4cc(Cl)cc(Cl)c4)C(c4ccccc4)C3)cc2)n1 (stereo not drawn)
inactive: DU-145 prostate 45.8% | K-562 leukemia 18.4% | MALME-3M melanoma 59.2% | MDA-MB-231 breast 42.1% | RXF 393 renal 11% | SF-268 CNS 50.8% | SF-295 CNS 10% | SF-539 CNS 38% | UACC-257 melanoma 91.2% | M14 melanoma 46.2% | HCT-15 colon 27.5% | SNB-75 CNS 52.5% | SNB-19 CNS 58.7% | U251 CNS 27.2% | PC-3 prostate 24.5% | SK-MEL-5 melanoma 51.7% | UACC-62 melanoma 20.9%
active: HT29 colon 9.1% | LOX IMVI melanoma -36.9%
